# Test results: the supplement of paper PMC9135407
# Where “and” joins values, the source holds several entries; their conditions need not be identical. Equal values may be shown once. Where a name gives a salt, the structure may show the parent alone. The campaign covered roughly 5,800 compounds. About 620 (11%) showed activity. The full list was thinned out, with actives kept by preference. A number with no mark means an inactive call.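 How the source made its calls: active = score above a cut-off or among the top three wells of a plate; in these data no inactive exceeds 0.85.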
# Test system: primary human hepatic stellate cells (donor 1)
# Test: scaled lipid accumulation score (0 = DMSO-like, 1 = nortriptyline-like); higher = stronger HSC inactivation (lipid re-accumulation), active = hit call of the paper
# Details: 48 h
# [1] = library stock concentration: 1 mM
# [2] = library stock concentration: 10 mM
# [3] = library stock concentration: 3.33 mM
# [4] = library stock concentration: 80 uM
# [5] = library stock concentration: 400 uM
# [6] = library stock concentration: 2 mM
smiles,measurement,setting,value
CC/C=C\C/C=C\C/C=C\C/C=C\C/C=C\CCCC(=O)O[C@H](COCCCCCCCCCCCCCCCC)COP(=O)([O-])OCC[N+](C)(C)C [Eicosapentaenoyl PAF C-16],scaled lipid accumulation score,[1],≤ 0
COc1ccc(CCN(C)CCCC(C#N)(c2cc(OC)c(OC)c(OC)c2)C(C)C)cc1OC (stereo not given),scaled lipid accumulation score,[2],0.616
CCCCC[C@H](O)/C=C/[C@@H]1[C@H]2C[C@@H](CCCCC(=O)O)O[C@H]2C[C@H]1O [6.alpha.-Prostaglandin I1],scaled lipid accumulation score,[1],0.002
C=CCc1ccc(O)c(-c2ccc(O)c(CC=C)c2)c1 [Honokiol],scaled lipid accumulation score,[3],≤ 0
same,scaled lipid accumulation score,[2],0.295
CCCCC[C@@H](O)/C=C/[C@H]1C(=O)C[C@H](O)[C@@H]1CCCCCCCO [Prostaglandin D1 Alcohol],scaled lipid accumulation score,[1],≤ 0
CC(=O)CCCCn1cnc2c1c(=O)n(C)c(=O)n2C,scaled lipid accumulation score,[2],≤ 0
Nc1ncnc2c1C(=O)N(c1ccc([C@H]3CC[C@H](CC(=O)O)CC3)cc1)CCO2,scaled lipid accumulation score,[3],≤ -0.009
same,scaled lipid accumulation score,[2],≤ 0
COc1ccc(CCC(C)NC2CC(C)(C)NC(C)(C)C2)cc1 (stereo not given),scaled lipid accumulation score,[2],0.998 (active)
COc1ccc(CNCc2cccc3ccccc23)cc1,scaled lipid accumulation score,[3],0.023
same,scaled lipid accumulation score,[2],0.491
CC(/C=C/c1cccc(Oc2ccc(F)cc2)c1)N(O)C(N)=O (stereo not given),scaled lipid accumulation score,[2],0.544 and 0.071
C[C@@H]1C[C@H]2[C@@H]3CCC4=CC(=O)C=C[C@]4(C)[C@@]3(F)[C@@H](O)C[C@]2(C)[C@H]1C(=O)CO,scaled lipid accumulation score,[2],≤ 0
Cc1cc(C)cc(OCC2CNC(=O)O2)c1 (stereo not given) [Metaxalone],scaled lipid accumulation score,library stock concentration: 9 mM,≤ 0
same,scaled lipid accumulation score,[2],≤ -0.023
COc1ccc2nc3cc(Cl)ccc3c(Nc3cc(CN4CCCC4)c(O)c(CN4CCCC4)c3)c2n1,scaled lipid accumulation score,[2],0.065
N=C(N)NC(=N)N1CCOCC1 [Moroxydine HCl],scaled lipid accumulation score,[3],0.051
same,scaled lipid accumulation score,library stock concentration: 9.6 mM,≤ -0.006
same,scaled lipid accumulation score,[2],≤ 0
N=C(N)NC(=N)N1CCOCC1,scaled lipid accumulation score,[2],≤ 0
CCN(CC)CCCCNc1ncc2cc(-c3c(Cl)cccc3Cl)c(NC(=O)NC(C)(C)C)nc2n1 [listing 1 of 2 here],scaled lipid accumulation score,[2],1.41 (active)
CCN(CC)CCOc1ccc(Nc2ncc3cc(-c4c(Cl)cccc4Cl)c(=O)n(C)c3n2)cc1,scaled lipid accumulation score,[2],0.416
CSc1cccc(Nc2ncc3cc(-c4c(Cl)cccc4Cl)c(=O)n(C)c3n2)c1,scaled lipid accumulation score,[3],0.68
same,scaled lipid accumulation score,[2],0.591
CCN(CC)CCCCNc1ncc2cc(-c3c(Cl)cccc3Cl)c(NC(=O)NC(C)(C)C)nc2n1 [listing 2 of 2 here],scaled lipid accumulation score,[2],0.999 (active)
COc1c(C=O)c(O)cc2c1C(=O)c1ccccc1C2=O [Damnacanthal],scaled lipid accumulation score,library stock concentration: 17.7 mM,≤ -0.011
Nc1nc(=O)c2c([nH]1)NC[C@@H](CNc1ccc(C(=O)N[C@@H](CCC(=O)O)C(=O)O)cc1)N2C=O [Folinic acid calcium salt],scaled lipid accumulation score,,≤ 0
O=C(c1ccc(/C=C/c2n[nH]c3ccccc23)cc1)N1CCNCC1,scaled lipid accumulation score,[4],≤ -0.016
same,scaled lipid accumulation score,[5],≤ -0.016
same,scaled lipid accumulation score,[6],≤ -0.016
same,scaled lipid accumulation score,[3],0.101
same,scaled lipid accumulation score,[2],0.67
CCC(=O)N1CCN(C(=O)c2ccccc2)CC1,scaled lipid accumulation score,[2],0.027
O=C(c1ccc(C=Cc2n[nH]c3ccccc23)cc1)N1CCNCC1,scaled lipid accumulation score,[2],1.27 (active)
CCCCC(CC)CNC(=N)NC(=N)NCCCCCCNC(=N)NC(=N)NCC(CC)CCCC (stereo not given) [Alexidine dihydrochloride],scaled lipid accumulation score,,0.586
"CCCCC(C)(C)[C@H](O)/C=C/[C@@H]1[C@@H](C/C=C\CCCC(=O)O)[C@@H](O)C[C@H]1O [16,16-dimethyl Prostaglandin F2.alpha.]",scaled lipid accumulation score,[1],≤ 0
O=[N+]([O-])c1cn2c(n1)OC[C@@H](OCc1ccc(OC(F)(F)F)cc1)C2,scaled lipid accumulation score,[3],≤ 0
same,scaled lipid accumulation score,[2],≤ 0
NC(=O)c1ccc([N+](=O)[O-])cc1Cl [Aklomide],scaled lipid accumulation score,[2],0.07
O=[N+]([O-])c1ccc2c(c1)S(=O)(=O)C=C2 [Stattic] [listing 1 of 2 here],scaled lipid accumulation score,[3],1.25 (active)
O=[N+]([O-])c1ccc2c(c1)S(=O)(=O)C=C2 [Stattic] [listing 2 of 2 here],scaled lipid accumulation score,[2],0.347
CCCCCCCC/C=C\CCCCCCCC(=O)NCC [Oleoyl Ethyl Amide],scaled lipid accumulation score,[1],≤ 0
O=c1[nH]cnc2[nH]ncc12 [Allopurinol Sodium],scaled lipid accumulation score,[3],≤ 0
same,scaled lipid accumulation score,[2],≤ 0
CC(C)C(=O)Oc1ccc(CO)cc1[C@H](CCN(C(C)C)C(C)C)c1ccccc1.O=C(O)C=CC(=O)O [Fesoterodine Fumarate],scaled lipid accumulation score,[2],1.13 (active)
CC(C)C(=O)Oc1ccc(CO)cc1[C@H](CCN(C(C)C)C(C)C)c1ccccc1 [Fesoterodine Fumarate],scaled lipid accumulation score,[3],0.256
CC(C)N(CC[C@H](c1ccccc1)c1cc(CO)ccc1O)C(C)C,scaled lipid accumulation score,[3],0.012
same,scaled lipid accumulation score,[2],≤ 0
O=C(Cc1ccccc1Nc1c(Cl)cccc1Cl)Oc1ccc(-c2cc(=S)ss2)cc1,scaled lipid accumulation score,[1],≤ 0
O=C(Nc1nc2ccccc2n1CCN1CCOCC1)c1cccc([N+](=O)[O-])c1 [IRAK-1/4 Inhibitor I],scaled lipid accumulation score,[2],0.485
C[C@H]1[C@H]2CC[C@H]3[C@@H]4CC=C5C[C@@H](N(C)C)CC[C@]5(C)[C@H]4CC[C@]23CN1C [Conessine],scaled lipid accumulation score,,0.137
Cc1cc(C(C)Nc2ccccc2)c2nc(N3CCOCC3)cc(=O)n2c1 (stereo not given),scaled lipid accumulation score,[4],≤ -0.009
same,scaled lipid accumulation score,[5],≤ -0.009 and ≤ -0.005
same,scaled lipid accumulation score,[6],≤ -0.009 and ≤ -0.005
same,scaled lipid accumulation score,[3],≤ 0
same,scaled lipid accumulation score,[2],≤ 0 and ≤ -0.009 and ≤ -0.005
Cl.Cl.O=C(NCCCN1CCC2(CC1)OCc1ccccc12)[C@H]1CCCN1Cc1ccccc1,scaled lipid accumulation score,[2],0.974 (active)
"c1ccc(CN2CCC3(CCc4ccccc43)CC2)cc1 [L-693,403 maleate]",scaled lipid accumulation score,[2],0.504
"c1ccc(CN2CCC3(CCCc4ccccc43)CC2)cc1 [L-687,384 hydrochloride]",scaled lipid accumulation score,[2],0.374
